# Laboratory results reported in PubChem BioAssay (Tox21).
# Calls of active or inactive are those of the source. Entries that show only a call come without a potency. Unless noted, calls follow the shape of the dose curve; as a rule, active = well fitted curve in the direction sought with a large enough effect in the repeat runs; inconclusive = weak or mixed curves; inactive = no such curve, though single readings can be large; an effect the other way counts as inactive or inconclusive.
# How the values were obtained:
# [1] = qHTS assay to identify small molecule antagonists of the thyroid receptor (TR) signaling pathway - cell viability counter screen (AID 743064); also: nearly all actives have a fitted effect of over 50% in size; also: potency is read from the fitted curve at half-maximal effect
# How it was run: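 GH3.TRE-Luc rat pituitary cells dosed after 4 hr plating, co-stimulated with T3 at 1 nM final, incubated 23.5 h at 37 C. Viability measured in the same wells by CellTiter-Fluor fluorescence after 30 min further at 37 C.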
# [2] = qHTS assay to identify small molecule antagonists of the thyroid receptor (TR) signaling pathway (AID 743065); also: potency is read from the fitted curve at half-maximal effect; nearly all actives have a fitted effect of over 55% in size
# How it was run: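 Antagonism measured as loss of luciferase signal in GH3 cells stably carrying a TRE-luciferase reporter, co-treated with compound and T3 (1 nM final) for 23.5 h at 37 C. Viability was read in the same well by CellTiter-Fluor.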
# [3] = qHTS assay to identify small molecule antagonists of the estrogen receptor alpha (ER-alpha) signaling pathway - cell viability counter screen (AID 743074; calls by dose curve;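 also: HEK293 cells carrying ER-alpha-UAS-bla reporter stimulated with 17beta-estradiol; nearly all actives have a fitted effect of over 45% in size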; also: potency is read from the fitted curve at half-maximal effect)
# [4] = molecular target: Estrogen receptor (Homo sapiens) (UniProt P03372); assay: qHTS assay to identify small molecule agonists of the estrogen receptor alpha (ER-alpha) signaling pathway (AID 743075; calls by dose curve;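 also: HEK293 GripTite cells with ER-alpha and UAS-driven beta-lactamase reporter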; also: potency is read from the fitted curve at half-maximal effect)
# [5] = qHTS assay to identify small molecule antagonists of the estrogen receptor alpha (ER-alpha) signaling pathway using the BG1 cell line - cell viability counter screen (AID 743081);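 also: compound given together with 17beta-estradiol as the ER stimulus; nearly all actives have a fitted effect of over 45% in size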; also: potency is read from the fitted curve at half-maximal effect
# [6] = molecular target: Aromatase (Homo sapiens) (UniProt P11511); assay: qHTS assay to identify aromatase inhibitors (AID 743083); also: nearly all actives have a fitted effect of over 55% in size; also: potency is read from the fitted curve at half-maximal effect
# [7] = system: thyroid hormone receptor (rat, GH3 cells); assay: qHTS assay to identify small molecule agonists of the thyroid receptor (TR) signaling pathway (AID 743066; calls by dose curve)
# [8] = molecular target: Estrogen receptor (Homo sapiens) (UniProt P03372); assay: qHTS assay to identify small molecule antagonists of the estrogen receptor alpha (ER-alpha) signaling pathway (AID 743069; active = well fitted curve in the direction sought with a large enough effect in the signal ratio in the repeat runs, not every such curve was filed as active; inconclusive = weak or mixed curves, or effect the other way; inactive = no such curve, though single readings can be large or run the other way; the % refers to the signal ratio)
# How it was run: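 Antagonist mode: compounds in DMSO were co-added with 17beta-estradiol to ER-alpha-bla HEK293 cells (2% charcoal-stripped serum) and left 18 h at 37C. Reporter inhibition was measured as FRET fluorescence after 2 h LiveBLAzer substrate at room temperature.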
# [9] = molecular target: Estrogen receptor (Homo sapiens) (UniProt P03372); assay: qHTS assay to identify small molecule agonists of the estrogen receptor alpha (ER-alpha) signaling pathway using the BG1 cell line (AID 743079); settings: BG1Luc4E2 cells, ERE-luciferase agonist, 22 h; activation: at 70.3 µM (top of the series); also: nearly all actives have a fitted effect of over 20% in size; also: potency is read from the fitted curve at half-maximal effect
# [10] = qHTS assay to identify small molecule antagonists of the estrogen receptor alpha (ER-alpha) signaling pathway using the BG1 cell line (AID 743080; calls by dose curve;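 also: BG1 cells stimulated with 17beta-estradiol alongside compound; nearly all actives have a fitted effect of over 25% in size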; also: potency is read from the fitted curve at half-maximal effect)
# How it was run: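 BG1-Luc-4E2 cells (endogenous full-length ER-alpha, stable 4×ERE-luciferase) were starved 5 days in phenol-red-free medium with 10% charcoal-stripped FBS, plated 24 h, then given compound plus 17beta-estradiol for 21.5 h at 37 C; ONE-Glo luminescence read after 30 min.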
# Estrogen receptor (Homo sapiens), sequence (P03372 whole entry, looked up): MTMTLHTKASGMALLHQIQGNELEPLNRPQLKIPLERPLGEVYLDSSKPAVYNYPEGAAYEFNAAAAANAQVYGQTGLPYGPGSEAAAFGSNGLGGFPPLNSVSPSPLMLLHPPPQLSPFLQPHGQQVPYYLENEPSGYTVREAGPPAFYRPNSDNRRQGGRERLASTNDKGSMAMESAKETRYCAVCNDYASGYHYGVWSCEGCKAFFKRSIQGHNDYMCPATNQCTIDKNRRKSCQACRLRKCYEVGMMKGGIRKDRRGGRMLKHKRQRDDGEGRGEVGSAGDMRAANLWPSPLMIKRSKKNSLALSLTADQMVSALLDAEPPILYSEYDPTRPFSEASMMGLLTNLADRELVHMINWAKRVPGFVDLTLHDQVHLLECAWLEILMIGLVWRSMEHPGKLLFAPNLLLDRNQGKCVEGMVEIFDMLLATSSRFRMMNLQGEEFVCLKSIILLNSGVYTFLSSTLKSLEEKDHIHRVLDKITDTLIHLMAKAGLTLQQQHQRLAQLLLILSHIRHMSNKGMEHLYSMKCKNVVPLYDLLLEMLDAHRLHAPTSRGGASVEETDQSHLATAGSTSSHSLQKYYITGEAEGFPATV
# Aromatase (Homo sapiens), sequence (P11511 whole entry, looked up): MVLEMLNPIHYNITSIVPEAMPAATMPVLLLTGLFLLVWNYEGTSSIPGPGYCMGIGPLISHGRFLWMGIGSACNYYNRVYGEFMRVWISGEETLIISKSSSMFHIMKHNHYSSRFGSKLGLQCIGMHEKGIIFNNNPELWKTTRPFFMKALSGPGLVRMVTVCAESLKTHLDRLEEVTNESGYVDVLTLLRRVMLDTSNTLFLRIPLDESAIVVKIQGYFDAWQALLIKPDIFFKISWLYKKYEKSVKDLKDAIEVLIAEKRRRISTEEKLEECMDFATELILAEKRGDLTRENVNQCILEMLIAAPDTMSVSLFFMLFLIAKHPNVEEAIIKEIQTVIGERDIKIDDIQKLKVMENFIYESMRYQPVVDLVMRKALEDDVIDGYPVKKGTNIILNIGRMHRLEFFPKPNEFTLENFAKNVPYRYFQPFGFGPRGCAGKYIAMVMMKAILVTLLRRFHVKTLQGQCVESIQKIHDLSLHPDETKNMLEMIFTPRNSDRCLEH
Compound,Potency [1],Potency [2],Potency [3],Potency [4],Potency [5],Potency [6],Potency [7],Potency [8],Potency [9],Potency [10]
CO[C@H]1C[C@H](O[C@H]2[C@H](C)O[C@@H](O[C@@H]3/C(C)=C/C[C@@H]4C[C@@H](C[C@]5(C=C[C@H](C)[C@@H](C6CCCCC6)O5)O4)OC(=O)[C@@H]4C=C(C)[C@@H](O)[C@H]5OC/C(=C\C=C\[C@@H]3C)[C@]54O)C[C@@H]2OC)O[C@@H](C)[C@@H]1O,2.66 µM (active),2.66 µM (active),16.9 µM (active),inactive,21.1 µM (active),inactive,,,,
C=C1CC[C@H](O)CC1=C/C=C1\CCC[C@]2(C)[C@@H]([C@H](C)CCCC(C)(C)O)CC[C@@H]12,11.9 µM (active),6.68 µM (active),23.9 µM (active),inactive,inactive,inactive,,,,
O=C(Nc1ccc(Br)cc1)c1cc(Br)c(Br)s1,18.8 µM (active),13.3 µM (active),,inactive,inactive,inactive,,,,
CCCCC(=O)OCC(=O)[C@]1(O)Cc2c(O)c3c(c(O)c2[C@@H](O[C@H]2C[C@H](NC(=O)C(F)(F)F)[C@H](O)[C@H](C)O2)C1)C(=O)c1c(OC)cccc1C3=O,9.44 µM (active),5.96 µM (active),inactive,,23.7 µM (active),inactive,,,,
N[C@H](CCC(=O)O)C(=O)O,inactive,,inactive,inactive,inactive,inactive,inactive,inactive,inactive,inactive
CC(=O)Oc1cc(C)c(OC(C)=O)c2ccccc12,26.6 µM (active),23.7 µM (active),inactive,inactive,inactive,26.6 µM (active),,,,inactive
CC1(S(=O)(=O)O)CC(=O)c2ccccc2C1=O (stereo not given),13.3 µM (active),13.3 µM (active),inactive,,inactive,26.6 µM (active),,,,33.5 µM (active)
CC(C)=CCC/C(C)=C/C=C/C(C)=C/C=C/C(C)=C/C=C/C=C(C)/C=C/C=C(C)/C=C/C=C(\C)CCC=C(C)C,inactive,,inactive,7.56 µM [inconclusive] (active),inactive,inactive,inactive,inactive,6.68 µM (active),inactive
NCCCC[C@H](N)C(=O)O,inactive,,inactive,inactive,inactive,inactive,,inactive,inactive,inactive
CCOc1cc(-c2nccc3cc(OC)c(OC)cc23)cc(OCC)c1OCC,29.8 µM (active),,inactive,inactive,,,inactive,,,
CC(=O)Nc1c(I)c(C(=O)N[C@H]2C(O)O[C@H](CO)[C@@H](O)[C@@H]2O)c(I)c(N(C)C(C)=O)c1I (stereo not given in full),inactive,,inactive,inactive,inactive,inactive,,inactive,inactive,inactive
CC1(C)C2CC[C@]3(C)[C@H](C(=O)C=C4[C@@H]5C[C@@](C)(C(=O)O)CC[C@]5(C)CC[C@]43C)[C@@]2(C)CC[C@@H]1O[C@H]1O[C@H](C(=O)O)[C@@H](O)[C@H](O)[C@H]1O[C@@H]1O[C@H](C(=O)O)[C@@H](O)[C@H](O)[C@H]1O (stereo not given in full),inactive,,inactive,,inactive,inactive,inactive,,,
FCOC(C(F)(F)F)C(F)(F)F,inactive,,inactive,inactive,inactive,inactive,,inactive,inactive,inactive
CCC(=O)O[C@]1(C(=O)CCl)[C@@H](C)C[C@H]2[C@@H]3C[C@H](F)C4=CC(=O)C=C[C@]4(C)[C@@]3(F)[C@@H](O)C[C@@]21C,inactive,,inactive,,inactive,inactive,inactive,,,
COc1cc(NCCCC(C)N)c2ncccc2c1 (stereo not given),15 µM (active),,inactive,inactive,18.8 µM (active),,inactive,inactive,,
C[C@@H]1C[C@H]2C3C[C@H](F)C4=CC(=O)C=CC4(C)[C@@]3(F)[C@@H](O)CC2(C)[C@@]1(O)C(=O)COC(=O)C(C)(C)C (stereo not given in full),inactive,,inactive,inactive,inactive,inactive,inactive,,inactive,
CCC(=O)NCCC1CCc2ccc3c(c21)CCO3 (stereo not given),inactive,,inactive,inactive,inactive,inactive,inactive,,4.22 µM (active),
CC(C)CCC[C@@H](C)[C@H]1CC(=O)C2=C3CC[C@H]4C[C@@H](O)CC[C@]4(C)[C@H]3CC[C@@]21C,inactive,,,inactive,inactive,inactive,inactive,inactive,inactive,inactive
Cc1cccc(C)c1Nc1ncccc1C(=O)O,inactive,,inactive,inactive,inactive,inactive,inactive,inactive,,
C/C=C(/CC[C@@H](C)[C@H]1CC[C@H]2C3=CC[C@H]4[C@H](C)[C@@H](O)CC[C@]4(C)[C@H]3CC[C@]12C)C(C)C,inactive,,inactive,,inactive,inactive,inactive,,,
CC(=O)O[C@H]1CC[C@@]2(C)C(=CC[C@@H]3[C@@H]2CC[C@]2(C)C(c4cccnc4)=CC[C@@H]32)C1,29.8 µM (active),,inactive,13.4 µM [activator] (active),inactive,inactive,inactive,inactive,29.8 µM (active),inactive
